From PubChem BioAssay AID493036 (Sanford-Burnham Center for Chemical Genomics, 2011) come the findings set out here.

Assay [1] in a line: agonists of human NTR1, primary screen, imaging, U2OS cells, beta-arrestin-GFP, high content (AID 493036).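 As to activation: 0% = DMSO without peptide and 100% = 100 nM NTR1 peptide.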 The note with it: NTR1-U2OS beta-arrestin-GFP spot imaging, agonist mode; measured here: cell count, cytotoxicity flag; at 20 µM.
In assay [2] the target is Neurotensin receptor type 1 (Homo sapiens) (UniProt P30989). Described as above. The note with it: NTR1-U2OS beta-arrestin-GFP spot imaging, agonist mode; at 20 µM; stronger effect = higher value.
Neurotensin receptor type 1 (Homo sapiens), sequence (P30989 whole entry, looked up): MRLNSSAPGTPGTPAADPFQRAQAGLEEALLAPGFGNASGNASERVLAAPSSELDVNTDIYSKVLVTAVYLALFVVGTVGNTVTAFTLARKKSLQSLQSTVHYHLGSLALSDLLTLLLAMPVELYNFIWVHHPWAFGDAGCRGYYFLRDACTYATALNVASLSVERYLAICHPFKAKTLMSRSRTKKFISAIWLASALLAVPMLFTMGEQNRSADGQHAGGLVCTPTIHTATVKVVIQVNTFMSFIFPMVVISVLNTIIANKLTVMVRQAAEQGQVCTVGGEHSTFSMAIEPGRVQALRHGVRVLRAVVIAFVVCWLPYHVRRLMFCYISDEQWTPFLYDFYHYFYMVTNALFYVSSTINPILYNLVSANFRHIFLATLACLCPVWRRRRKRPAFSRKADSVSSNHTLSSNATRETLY

About 560 (0.17%) of roughly 330,000 compounds were called active.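 The calls were made as follows: active = activation at or above 40% of the spot to cytoplasm intensity ratio, with at least 20 cells analyzed; inconclusive = wells under 20 cells, flagged as cytotoxic or low count; inactive = the rest.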 The full list was thinned out, with actives kept by preference.

Consider `Cc1ccc(NC(=O)COc2coc(CN3CCc4ccccc4C3)cc2=O)cc1Cl`, for which the cell count in assay [1] amounted to 63 cells. The activation in assay [2] is 40.7% (active).

On to `CCCCOc1ccc(C(=O)NCC(=O)OCC(=O)c2c(N)n(C)c(=O)n(C)c2=O)cc1`, for which the cell count in assay [1] was determined as 49 cells. For the same compound, the activation in assay [2] is -0.7% (inactive).

For the compound `Cc1cc2occ(CC(=O)NNC(=O)c3ccccc3F)c2cc1C`, the cell count in assay [1] came to 58 cells. The activation in assay [2] was 0.7% (inactive).

The compound `Cc1nc2ccc(C(=O)N/N=C/c3ccc(O)cc3)cc2[nH]1` returned a cell count in assay [1] of 50 cells. Also, the activation in assay [2] is -0.6% (inactive).

`N#Cc1ncc(C(F)(F)F)cc1Oc1cccnc1` gave a cell count in assay [1] of 41 cells. The activation in assay [2] is -0.5% (inactive).

`CC(=O)c1cnn(-c2cc(Oc3ccc(F)cc3)ncn2)c1C` registered a cell count in assay [1] of 34 cells. The activation in assay [2] was -1.1% (inactive).

In assay [1], `Cc1cc(C)n(CCNS(=O)(=O)c2ccc(Cl)cc2)n1` registered a cell count of 44 cells. The activation in assay [2] is 1.1% (inactive).

Consider `CC(C)(C)OC(=O)N1CCC(NC(=O)c2[nH]cnc2C(=O)N[C@@H](Cc2ccccc2)C(=O)OCc2ccccc2)CC1`, for which the cell count in assay [1] was 74 cells. The activation in assay [2] is 47.8% (active).

Turning to `Cc1cccc(-n2c(SCC(N)=O)nc3c(c2=O)C2(CCCCC2)Cc2ccccc2-3)c1`, the cell count in assay [1] is 62 cells. Besides, the activation in assay [2] is 49.9% (active).

In assay [1], `COc1ccc(C)cc1NC(=O)C(Sc1ccccc1)c1ccccc1` (configuration not stated) returned a cell count of 44 cells. In addition, in assay [2], the activation was 1.2% (inactive).

The compound `CC(C)Cn1c(N)c(C(=O)NCc2cccs2)c2nc3ccccc3nc21` yielded a cell count in assay [1] of 78 cells. Moreover, the activation in assay [2] is 41.7% (active).

`Cc1cc(C)cc(NC(=O)COc2coc(CN3CCN(c4ccccc4)CC3)cc2=O)c1` yielded a cell count in assay [1] of 47 cells. The activation in assay [2] is 1.4% (inactive).

As for `COCC(C)n1c(C)cc(C(=O)CSc2cc(C)c3ccccc3n2)c1C` (configuration not stated), the cell count in assay [1] was 54 cells. Also, in assay [2], the activation was 5% (inactive).

On to `CC(C)(C)C(=O)Nc1ccc(C(=O)N/N=C/c2ccccc2OC(=O)c2ccc(Cl)cc2Cl)cc1`, for which the cell count in assay [1] is 48 cells. Moreover, the activation in assay [2] is 0.7% (inactive).

Take `Cc1cc(N(C)C)cc(C)[n+]1[O-]`: the cell count in assay [1] amounted to 38 cells. The activation in assay [2] is 0.3% (inactive).

As to `CCn1cc(/C=C(\NC(=O)c2ccc(C)cc2)C(=O)NCCN2CCOCC2)c2ccccc21`, the cell count in assay [1] is 75 cells. Besides, the activation in assay [2] is 1.6% (inactive).

`COc1ccc(OC)c(S(=O)(=O)NCCC(C)C)c1` gave a cell count in assay [1] of 90 cells. The activation in assay [2] was -0.7% (inactive).

`CCOC(=O)/C(C#N)=C/c1ccc(OCC(=O)Nc2ccccc2)c(OC)c1`: the cell count in assay [1] is 80 cells. Further, the activation in assay [2] is -4.5% (inactive).

On to `CC1=NNC(=O)C1CCC(=O)N/N=C\c1cccc(Cl)c1` (configuration not stated), for which the cell count in assay [1] was found to be 94 cells. Besides, the activation in assay [2] was -1% (inactive).

As for `O=C(NC(=S)NC1CCS(=O)(=O)C1)c1cccc([N+](=O)[O-])c1` (configuration not stated), in assay [1], the cell count amounted to 51 cells. Besides, the activation in assay [2] was -0.4% (inactive).

Regarding `CC1=CCC2C(=O)N(c3cccc(C(=O)NC(C)c4ccccc4)c3)C(=O)C2C1` (configuration not stated), in assay [1], the cell count stood at 86 cells. Also, the activation in assay [2] was -1.2% (inactive).

`CCOc1ccccc1NC(=O)NC1CCCCCCC1` returned a cell count in assay [1] of 52 cells. The activation in assay [2] is -0.7% (inactive).

For the compound `COc1ccccc1-n1c(SCC(=O)Nc2cccc(C(=O)O)c2)nnc1-c1ccccc1O`, in assay [1], the cell count worked out at 50 cells. Also, the activation in assay [2] is -0.1% (inactive).

For the compound `O=C(c1cc(Cl)cc(Cl)c1)N1CCC(=O)N(C(COCc2ccccc2)Cc2ccccc2)CC1` (configuration not stated), the cell count in assay [1] turned out to be 76 cells. The activation in assay [2] is 8.8% (inactive).

For `CCOC(=O)c1cccc(NS(=O)(=O)c2c(C(=O)N3CCCCCC3)c(C)n(C)c2C)c1`, in assay [1], the cell count stood at 47 cells. Moreover, the activation in assay [2] is 1.2% (inactive).

The compound `OC(CN=c1sc2ccccc2n1CC(O)COc1ccccc1)COc1ccccc1` (configuration not stated) had a cell count in assay [1] of 92 cells. The activation in assay [2] is 58.9% (active).

Regarding `CCOC(=O)/C(=C\c1ccc([N+](=O)[O-])cc1)C(=O)c1cc(C(C)=O)c(Nc2ccccc2)s1`, the cell count in assay [1] is 50 cells. Further, the activation in assay [2] is 49.8% (active).

As for `COc1ccc(CNC(=O)CNC(=O)c2sc3ccccc3c2Cl)cc1OC`, in assay [1], the cell count was 47 cells. Moreover, in assay [2], the activation was 1.7% (inactive).

Consider `O=c1oc2ccccc2cc1-c1csc(Nc2ccc(O)cc2)n1`, for which, in assay [1], the cell count is 50 cells. Moreover, the activation in assay [2] is 76.8% (active).

`CCO[C@H]1OC(C(=O)NCc2ccccc2)=C[C@@H](c2coc3ccccc3c2=O)[C@@H]1CCCO` had a cell count in assay [1] of 79 cells. Moreover, the activation in assay [2] was 0.3% (inactive).

Turning to `CCOC(=O)c1c(CN2CCOCC2)n(-c2ccccc2)c2ccc(O)cc12`, the cell count in assay [1] was found to be 70 cells. The activation in assay [2] is 2.7% (inactive).

The compound `Cc1cccc(NC(=O)C2CCCN(C(=O)NCc3ccccc3)C2)c1C` (configuration not stated) returned a cell count in assay [1] of 37 cells. The activation in assay [2] is 0.3% (inactive).

`O=C(CCc1ccc(S(=O)(=O)N2CCOCC2)cc1)Nc1ccc2ccccc2c1` registered a cell count in assay [1] of 90 cells. In assay [2], the activation was 1.8% (inactive).

For the compound `[O-][n+]1onc2c1CCc1[nH]c(-c3ccccc3)nc1-2`, the cell count in assay [1] was 66 cells. Moreover, in assay [2], the activation is -0.8% (inactive).

As for `Cc1nnc(SCC(=O)N2c3ccccc3C(C)(c3ccc(Cl)cc3)CC2(C)C)s1` (configuration not stated), the cell count in assay [1] turned out to be 47 cells. Besides, in assay [2], the activation is 8.5% (inactive).

Consider `O=C(C(c1ccccc1)c1ccccc1)N1CCN(CC(O)COc2ccccc2)CC1` (configuration not stated), for which, in assay [1], the cell count is 88 cells. For the same compound, the activation in assay [2] was 0.6% (inactive).

In assay [1], `CCOc1c(N2CCCCC2)c(=O)c1=O` showed a cell count of 32 cells. Moreover, the activation in assay [2] was 2.2% (inactive).

With `Clc1cccc(Cl)c1Cn1nnc(-c2cccs2)n1`, in assay [1], the cell count was determined as 79 cells. In addition, in assay [2], the activation was 4.8% (inactive).

In turn, `CC(=O)Nc1cccc(OCC(=O)/C=C2\N(C)c3ccccc3C2(C)C)c1` displayed a cell count in assay [1] of 29 cells. The activation in assay [2] is 0.8% (inactive).

The compound `CC(C)Oc1c(Br)cc(Br)cc1/C=N/NC(N)=S` returned a cell count in assay [1] of 60 cells. Besides, the activation in assay [2] was 66.8% (active).

The compound `O=C(NCc1ccco1)c1cnn2c(C(F)(F)F)cc(-c3ccco3)nc12` registered a cell count in assay [1] of 40 cells. In assay [2], the activation is 8.2% (inactive).
